HepG2 viability: HepG2 cytotoxicity, counter-screen for TGF-b inhibitors. HepG2 CAGA-GFP viability, ATP luminescence, 18 h. Potency, µM (top dose mostly 46.1 µM), without a hit: top-dose activity change, negative = cytotoxicity, actives largely listed as cytotoxic. hit rate 0.76% among 410,000. AID 588856
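CellTiter-Glo luminescence gave cytotoxicity after 18 hours at 37 degrees C. The cells were HepG2 CAGA-GFP in 1% FBS DMEM, stimulated with 500 pg/mL TGF-beta after compound addition. %Activity was normalised to no-cell wells (complete cell-killing) and DMSO (no toxicity), and curves were fitted and classified.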
HTT aggregate: inhibitors of mutant huntingtin aggregate formation in PC12 cells; PC12 HttQ103-GFP aggregates, Acumen cytometry, 40 h; Potency, µM (series often up to 46.1 µM), for inactives: top-dose activity change, negative = inhibition, actives largely listed as inhibitors; hit rate 1.1% among 220,000; AID 1688; further: on the % scale 0 is the no-effect control and ±100 the full control effect; nearly all actives have a fitted effect of over 60% in size
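Aggregates are detected as GFP objects 1–25 µm with signal 6 STDEV over background in lysates of induced PC12 cells. These carry Huntingtin exon 1 with 103 glutamines fused to GFP under an ecdysone promoter; compounds titrated.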
TGFb SMAD3 inh: TGF-b pathway inhibition; HepG2 CAGA-GFP TGF-b/SMAD3 reporter, GFP fluorescence, 18 h; TGF-beta stimulated, 500 pg/mL final; Potency, µM (titrated, usually from 46.1 µM), for inactives: at the top dose activity, negative = inhibition, most hits filed as inhibitors; hit rate 1.2% among 410,000; AID 588855; further: on the % scale 0 is the no-effect control and ±100 the full control effect; nearly all actives have a fitted effect of over 65% in size
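TGF-beta reporter screen: HEPG2 CAGA-GFP, 1% FBS, 500 pg/mL TGF-beta final, 18 h; per-cell GFP summed per well; curves fitted and categorized by class.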
HTT ATP protect: protects HTT-Q103 PC12 cells, measured by ATP; PC12 HTT-Q103 induced, cytoprotection, ATP luminescence, 40 h; Potency, µM (top dose mostly 56.4 µM), inactives show cytoprotection (ATP increase), most hits filed as activators; hit rate 0.14% among 230,000; AID 1471; further: % of control where 0% means no effect; nearly all actives have a fitted effect of over 45% in size
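Cells were plated at 1500 per well in phenol red-free DMEM with 5% equine and 5% calf serum. Tebufenozide (100 nM final) and compounds were added, then ATPlite reagent, and luminescence was read.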
ATXN2 expr inh: inhibitors of ATXN2 expression. HEK-293 ATXN2-luciferase reporter, luminescence, 24 h. Potency, µM (series often up to 57 µM), for the others: top-dose activity change, negative = inhibition, most hits filed as inhibitors. hit rate 0.72% among 360,000. AID 1745845; further: on the % scale 0 is the no-effect control and ±100 the full control effect; nearly all actives have a fitted effect of over 55% in size
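qHTS (up to 57 uM final) was run with 24 h compound exposure of reporter cells at 37 °C. Each well was multiplexed: SteadyGlo luminescence measured ATXN2-luciferase expression after a fluorogenic Gly-Phe-AFC viability readout (25 uM final).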
ATXN viability: viability counter-screen for ATXN expression inhibitors. hit rate 0.49% among 400,000. Potency, µM (highest dose often 56.7 µM), actives largely listed as cytotoxic. S2 cells (HEK-293 line with an ATXN2-luciferase reporter) viability, CellTiter-Fluor protease fluorescence, 24 h; further: nearly all actives have a fitted effect of over 40% in size
Active calls of the source: *; i = inactive; ? = inconclusive; / = no result shown; ! = repeats disagree; [ ] = another dose, or the depositor's remark. Most compounds without a hit are left out; they make up all but 2.8% or so of the library. The call rests on the fitted dose curve; in most records, active means well fitted curve in the direction sought with a large enough effect; inconclusive means small, poorly fitted or top-dose-only effect, or another doubt; inactive means no such curve, though single readings can be large; an effect the other way counts as inactive or inconclusive. Potency means the concentration at half of the fitted maximal effect.

SMILES	HepG2 viability	HTT aggregate	TGFb SMAD3 inh	HTT ATP protect	ATXN2 expr inh	ATXN viability
Cc1sc2ncnc(NC3CCN(Cc4ccccc4)CC3)c2c1C	-22%	7.1µM*	?	2%[10 µM]	-30%	i
O=C(NCC1Cc2cc(F)cc(-c3cccnc3)c2O1)c1cnn(-c2ccccc2)c1 (stereo not drawn)	/	/	/	/	/	i
CC1CCCC(n2c(=S)[nH]c3ccccc3c2=O)C1C (stereo not drawn)	-70%	?	14µM*	-83%	-27%	?
O=C1Nc2cc(C(=O)N3CCc4ccccc4C3)ccc2S/C1=C\c1ccccc1	-2%	-26%	-16%	2.8µM*	-9%	i
C=CC1=C2C=C(C3CC3)N(CCCCO)C=C2C(=O)C(C)(OC(=O)c2ccco2)C1=O (stereo not drawn)	/	/	/	-20%[10 µM]	/	/
Cc1ccc(-n2cc(CNCCCn3ccnc3C)c(-c3ccc(F)cc3)n2)cc1	13µM*	-13%	?	-18%	-22%	?
Cc1c(C(=O)Nc2ccc(Cc3ccncc3)cc2)cccc1[N+](=O)[O-]	-17%	-25%	?	1%[10 µM]	0%	i
CCOc1ccc2[nH]c3c(N4CCc5ccccc5C4)ncnc3c2c1	-80%	4%[9.22 µM]	?	-22%[10 µM]	-64%	?
Clc1nc(NCc2cccs2)c2[nH]cnc2n1	1%	/	17%	/	/	/
O=C(CSc1nc(-c2ccc(F)cc2)[nH]c1-c1ccc(F)cc1)Nc1ccc2c(c1)OCO2	-69%	/	7.1µM*	/	?	?
O=C(Nc1ccncc1)c1cc2ccccc2cc1O	-14%	/	13µM*	/	12%	?
N[C@@H](C(=O)O)[C@@H]1C[C@H]1C(=O)O	/	/	/	3%[1.9 µM]	/	/
Oc1ccccc1C1C=C(c2ccc3c(c2)OCO3)NC(c2ccc(Br)cc2)N1 (stereo not drawn)	-22%	/	-11%	/	/	/
CC(=O)[C@@]1(O)CC[C@H]2[C@@H]3C=C(Cl)C4=CC(=O)CC[C@]4(C)[C@H]3CC[C@@]21C	/	/	/	/	/	i
CCCCN(CC)CCNC(=O)c1ccc2c(Cl)c3c(nc2c1)CCC3	-39%	/	12%	/	-35%	i
O=C(O)Cn1c(=O)n(Cc2ccc(Br)cc2F)c(=O)c2ccc(Cl)cc21	/	/	/	/	2%	i
O=c1n(Cc2cc3c(cc2Cl)OCO3)c(=O)n2n1CC[C@H]1/C(=N\OC[C@@H](O)COCc3ccco3)[C@H]3O[C@@H]3[C@@H](O)[C@@H]12	/	/	/	-13%[10 µM]	/	/
CCn1c2ccccc2c2cc(CNCc3ccc(OC)cc3OC)ccc21	10µM*	-7%[9.22 µM]	?	-23%[10 µM]	?	/
Cc1cccc(/C=N/Nc2cc(N3CCOCC3)nc(N3CCOCC3)n2)c1	-43%	7%	12%	6%[0.074 µM]	-39%	i
CCCCCCCCCCOC(=O)Cn1c(COc2ccc(OC)cc2)[n+](C)c2ccccc21	11µM*!	/	10µM*	/	?	?
Cc1cccc2sc(N(CCCN(C)C)C(=O)COc3ccc(Cl)cc3)nc12	22µM*	-8%	-25%	-9%	-38%	i
COc1ccccc1-c1nccc(NCc2cccs2)n1	/	/	/	4%	/	/
Cc1cc(C)n2nc(SCc3nnc(SCCCCl)o3)nc2n1	0%	5%	4%	-9%	-7%	?
CC1(C)CC(N=c2cc(-c3ccccc3)oc3ccc(Cl)cc23)CC(C)(C)N1	16µM*	?	?	-46%	1%[11.3 µM]	i
CC/C=C(\C(=O)N[C@@H]1C(=O)N2C(C(=O)OCOC(=O)C(C)(C)C)=C(COC(N)=O)CS[C@H]12)c1csc(N)n1	/	/	/	/	-1%	i
SMILES	HepG2 viability	HTT aggregate	TGFb SMAD3 inh	HTT ATP protect	ATXN2 expr inh	ATXN viability
Nc1ccc(N2CCCCC2)cc1N1CCCCC1	-29%	?	10µM*	-23%[10 µM]	-4%	i
C=CCN1CCc2c(cc(O)c(O)c2Cl)[C@H](c2ccccc2)C1	/	/	/	-3%[1.9 µM]	/	/
CCOCCCNC(=O)c1c(NC(=O)c2nc(SCC)ncc2Cl)sc2c1CCCC2	-2%	/	16%	/	/	/
O=C(Nc1ccc(OC(F)F)c(Cl)c1)Nc1ccc2c(c1)OCO2	11µM*	11µM*	?	-2%[10 µM]	-12%	?
Cc1ccc(C(=O)N2C(=S)C(c3ccc(F)cc3)=NC23CCN(C)CC3)cc1	-50%	?	?	-4%[10 µM]	22µM*	25µM*
CN(C)Cc1cc(C(C)(C)c2cc(CN(C)C)c(O)c(CN(C)C)c2)cc(CN(C)C)c1O	-26%	40µM*	17%	/	?	i
Cn1c(CCCOc2ccc(Cl)cc2Cl)nnc1SCC(=O)Nc1cccc(F)c1	-37%	3%	0%	0%[10 µM]	1%	i
COc1ccc2[nH]c3c(N4CCC(O)(c5cccc(C(F)(F)F)c5)CC4)ncnc3c2c1	-98%	?	?	-78%	28µM*	?
O=S(=O)(c1ccc(Cl)s1)N1CCN(C/C=C/c2ccccc2)CC1	-7%	35µM*	?	-5%[10 µM]	-24%	i
O=C(NCc1cccc(Cl)c1)c1ccc(S(=O)(=O)Nc2cccc(C(F)(F)F)c2)cc1	10µM*	?	?	8%[10 µM]	-6%	i
CCSc1nc(COC(=O)NC)c(COC(=O)NC)n1C	5%	/	-3%	/	-34%	i
CCOCCCNCc1ccc(OC)cc1	0%	-3%	3%	-2%	3%	i
COC(=O)N[C@@H](/C=C/c1ccccc1)/C(C(=O)OC)=C(\C)NCc1ccccc1	/	/	/	-60%	/	/
COc1ccc(NC2=Nc3ccccc3N3C2=Nc2c(c(C)nn2-c2ccc(C)cc2)C3c2cccnc2)cc1 (stereo not drawn)	7%	-7%	12%	-57%	-11%	i
CS(=O)(=O)c1ccc(C(=O)NCCN2C(=O)S/C(=C\c3cccnc3)C2=O)cc1[N+](=O)[O-]	-142%	?	14µM*	3%[10 µM]	/	/
CO[C@H]1C[C@@H]2CC[C@@H](C)[C@@](O)(O2)C(=O)C(=O)N2CCCC[C@@H]2C(=O)O[C@H]([C@H](C)C[C@@H]2CC[C@H](OP(C)(C)=O)[C@H](OC)C2)CC(=O)[C@H](C)C=C(C)[C@@H](O)[C@@H](OC)C(=O)[C@H](C)C[C@H](C)C=CC=CC=C1C	/	/	/	/	4%	/

Screening results as filed in PubChem.
